# According to PubChem BioAssay (EPA / NIEHS):
# Values joined by “and” are separate entries in the source; they are usually repeats but may differ in a detail not shown here. Identical values can stand only once. More than one record can exist for a structure, and the calls need not agree. Active and inactive are the calls of the source. Rule for the calls: active = hit-call score of the fitted dose curve at least 0.9, where 1 is the maximum; inactive = score below 0.9.
# Read-out: Interleukin 6 Receptor (IL6R), IL6R (gene 3570)
# Test: LTEA_HepaRG_IL6R: Life Technologies and Expression Analysis (LTEA) Assay for Interleukin 6 Receptor (IL6R) using HepaRG (AID 2283510);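 for AC50: TaqMan qRT-PCR signal normalized to ACTB GAPDH and POLR2A housekeeping genes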
# Conditions: mRNA level, 48 h; actives raise or lower the signal
# Protocol: LTEA_HepaRG is a cell based, multiplexed-readout assay that uses HepaRG, a human liver cell line, with measurements taken at 48 hours after chemical dosing on a 96-well plate.LTEA_HepaRG_IL6R is one of 102 assay component(s) measured in the LTEA HepaRG cell culture assay. It is a marker of Inflammation.Data from the assay component LTEA_HepaRG_IL6R was analyzed into 1 endpoint. This assay endpoint, LTEA_HepaRG_IL6R, was analyzed with bidirectional fitting relative to DMSO as the negative control and baseline of activity. Using a type of inducible reporter, measures of mRNA induction for gain or loss-of-signal activity can be used to understand regulation of transcription factor activity. To generalize the intended target to other relatable targets, this assay endpoint is annotated to the cytokine receptor intended target family, where the subfamily is JAK-STAT cytokine receptor.
# A total of 1060 chemcials from the ToxCast library were tested in eight-point concentration-response experiments. Cell culture and cytotoxicity assays were conducted at Thermo Fisher Scientific's Custom Services facility (Madison, WI). A single lot of human HepaRG cells (Thermo Fisher Scientific, Frederick, MD) was used for the cell culture experiments. 96-well format collagen type I coated plates of human HepaRG cells were prepared using established methods. Briefly, cryopreserved HepaRG cells were thawed, plated at a density of approximately 100,000 cells/well in HepaRG Thaw, Plate, and General Purpose media (HPRG770, Thermo Fisher Scientific), and incubated for 48 hours. 0.5% DMSO was selected as vehicle control to balance the requisite need of DMSO in HepaRG cultures to maintain differentiation (for example, baseline metabolism, proportions of hepatocytes vs. cholangiocytes), while enabling further hepatic receptor pathway activation (for example, PXR and CAR) in response to chemical exposure. 48 hours after plating, the culture medium was replaced with HepaRG Serum-Free Incudtion Media. Cells were exposed to each test chemical in duplicate and maintained in CO2 incubators for another 48 hours. Chemical plates were thawed to room temperature and 200x concentrations of treatment groups were prepared. 8-point conentration-reponse curves were made with the highest exposure at 100 uM, followed by half-log dilutions, all in 0.5% DMSO. Each test plate contained variouse controls, induction positive controls (1mM phenobarbital), cytotoxicity positive controls ([…] aflatoxin B1), vehicle controls (0.5% DMSO), and total lysis controls (0.5% DMSO). Cell morphology images were taken using an Essen IncuCyte FLR automated microscope, with six 96-well plates imaged in about 24 minutes. Images were captured and exported and JPEG files. Spent culture media was transfered to black-well plates for the LDH assay, and remaining media was sorted at -80 C for later use. Cells were treated with RLT buffer and frozen until shipped for gene expression analysis. Total RNA was isolated from the cell suspension in 75 uL of Buffer RLT (Qiagen, Germantown, MD 20874) by Quintiles/Expression Analysis (Durham, NC) using a custom isolation procedure. Total RNA from each plate well was transferred to a preamplification plate. Fluidigm's 96.96 Dynamic ArrayTM (Fluidigm, Amsterdam, the Netherlands) technology was used for gene expression analyses by quantitative reverse transcription polymerase chain reaction (qRT-PCR, performed by Quintiles/Expression Analysis, Durham, NC)89. Standard TaqManTM Assays (Applied Biosystems/ThermoFisher Scientific, Foster City, CA) were used to assess the expression of 93 genes selected based on their selectivity and sensitivity to important hepatic receptors known to be modulated by environmental chemicals; importance in human hepatocyte functionality; and hepatotoxicity. […]
SMILES,AC50,outcome
CCOCN(C(=O)CCl)c1c(C)cccc1CC,50 µM (active),–
CCC(C)(C)C(=O)OC1=C(c2ccc(Cl)cc2Cl)C(=O)OC12CCCCC2,–,inactive
CN1CSC(=S)N(C)C1,–,inactive
Oc1cc(Cl)ccc1Oc1ccc(Cl)cc1Cl,51 µM (active),inactive
CNC(=O)Oc1cccc(N=CN(C)C)c1,–,inactive
N#Cc1c(Cl)c(Cl)c(Cl)c(C#N)c1Cl,–,inactive
CCCN(CCC)c1c([N+](=O)[O-])cc(C(F)(F)F)cc1[N+](=O)[O-],–,inactive
CCOC1Oc2ccc(OS(C)(=O)=O)cc2C1(C)C (stereo not given),60.7 µM (active),–
CC(C)N(C(=O)COc1nnc(C(F)(F)F)s1)c1ccc(F)cc1,–,inactive
N#CN,–,inactive
O=C(NC(=O)c1c(F)cccc1F)Nc1ccc(OC(F)(F)C(F)OC(F)(F)F)c(Cl)c1 (stereo not given),–,inactive
CC(C)OC(=O)Nc1cccc(Cl)c1,–,inactive
O=C1c2ccccc2C(=O)N1SC(Cl)(Cl)Cl,–,inactive
CCN(CC)C(=O)SCc1ccc(Cl)cc1,–,inactive
O=S1OCC2C(CO1)C1(Cl)C(Cl)=C(Cl)C2(Cl)C1(Cl)Cl (stereo not given),11.4 µM (active),–
O=C(O)COc1ccc(Cl)cc1Cl,–,inactive
Oc1ccc(Cl)cc1Cc1ccccc1,83.6 µM (active),inactive
CC(C)(C)C(O)/C(=C\c1ccc(Cl)cc1Cl)n1cncn1 (stereo not given),50 µM (active),–

SMILES,AC50,outcome
ClC1C(Cl)C(Cl)C(Cl)C(Cl)C1Cl (stereo not given),–,inactive
CNC(=O)CSP(=S)(OC)OC,–,inactive
CC(C)(C)C(O)C(Oc1ccc(Cl)cc1)n1cncn1 (stereo not given),50 µM (active),inactive
CNC(=O)Oc1ccccc1OC(C)C,–,inactive
Cc1[nH]c(=O)n(C(C)(C)C)c(=O)c1Cl,–,inactive
CCC(C)Nc1c([N+](=O)[O-])cc(C(C)(C)C)cc1[N+](=O)[O-] (stereo not given),–,inactive
O=C(O)C(F)(F)C(F)(F)C(F)(F)C(F)(F)C(F)(F)C(F)(F)C(F)(F)F,–,inactive
CCCN(CCOc1c(Cl)cc(Cl)cc1Cl)C(=O)n1ccnc1,87.1 µM (active),–
CNC(=O)/C=C(\C)OP(=O)(OC)OC,–,inactive
O=S(=O)(O)C(F)(F)C(F)(F)C(F)(F)C(F)(F)C(F)(F)C(F)(F)C(F)(F)C(F)(F)F,82.9 µM (active) and 90 µM (active),inactive
CCC(C)(NC(=O)c1cc(Cl)c(C)c(Cl)c1)C(=O)CCl (stereo not given),–,inactive
O=[N+]([O-])/N=C1\NCCN1Cc1ccc(Cl)nc1,39 µM (active),–
CCc1ccc(C(=O)NN(C(=O)c2cc(C)cc(C)c2)C(C)(C)C)cc1,–,inactive
OCCOc1ccccc1,–,inactive
COP(=S)(OC)Oc1ccc([N+](=O)[O-])cc1,–,inactive
O=C(O)CCCOc1ccc(Cl)cc1Cl,–,inactive
Clc1ccccc1-c1nnc(-c2ccccc2Cl)nn1,–,inactive
CC[C@H](C)[C@H]1O[C@]2(C=C[C@@H]1C)C[C@@H]1C[C@@H](C/C=C(\C)[C@@H](O[C@H]3C[C@H](OC)[C@@H](O[C@H]4C[C@H](OC)[C@@H](O)[C@H](C)O4)[C@H](C)O3)[C@@H](C)/C=C/C=C3\CO[C@@H]4[C@H](O)C(C)=C[C@@H](C(=O)O1)[C@]34O)O2 (tested in a mixture with another compound),13.9 µM (active),–
